Among the data in PubChem BioAssay AID540345 (The Scripps Research Institute Molecular Screening Center, 2011) are inhibition values, retold here.

Unmarked numbers belong to inactive results. How the calls were made is not given here.

The assay has as its system Phorbol Ester. The assay is described as follows: off-target binding and CYP inhibition panel, profiling panel, selectivity assay for GPR7 antagonist project, biochemical, Ricerca HitProfilingScreen, CYP450, set 2 (AID 540345). As to conditions: Ricerca radioligand binding/CYP panel, at 10 µM, hits give high values.

For orientation: inhibition means the drop in the measured response relative to a control, in per cent. `COc1ccc(Oc2c(Cl)cnn(C3c4ccccc4-c4ccccc43)c2=O)cc1`: the inhibition is 0%.
